Reference: PubChem BioAssay AID1159580 (chemical genetic matrix, 2015)
The whole screen tested about 5,500 compounds, of which about 2,000 (36%) were called active. Not shown: some 18% with an inconclusive outcome. Rule as the data show it: active = normalized growth mostly below about 0.91 (no sharp cut-off); inconclusive = no clear call, values can overlap the other calls; inactive = mostly above about 0.92. The list shows a part of the results.

Assay: chemical genetic growth profiling, strain panel (AID 1159580);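 also: tested at 20 µM; growth read once vehicle control cultures reached saturation at 30 °C; 1 = growth at the plate median or of vehicle wells; lower values mean less growth of the strain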
Conditions: growth OD

Measured: normalized growth

COc1ccc2c3c([nH]c2c1)C(C)=NCC3
inactive: S. cerevisiae deletion strains, locus YKL009W, strain mrt4, hits give low values 1.02 | S. cerevisiae deletion strains, locus YKL068W, hits give low values 0.999 | S. cerevisiae deletion strains, locus YKL085W, strain MDH1 (second series), hits give low values 0.996 | S. cerevisiae deletion strains, locus YKL085W, strain MDH1, hits give low values 0.996 | S. cerevisiae deletion strains, locus YKL160W, strain elf1, hits give low values 1.01 | S. cerevisiae deletion strains, locus YKL190W, strain CNB1, hits give low values 1.01 | S. cerevisiae deletion strains, locus YKR001C, strain vps1, hits give low values 0.975 | S. cerevisiae deletion strains, locus YKR026C, strain gcn3, hits give low values 1.01 | S. cerevisiae deletion strains, locus YKR091W, strain srl3, hits give low values 0.999 | S. cerevisiae deletion strains, locus YLL001W, strain dnm1, hits give low values 1.01 | S. cerevisiae deletion strains, locus YLL026W, hits give low values 0.987 | S. cerevisiae deletion strains, locus YLL041C, strain sdh2, hits give low values 1.01 | S. cerevisiae deletion strains, locus YLR027C, strain aat2, hits give low values 1 | S. cerevisiae deletion strains, locus YLR039C, strain RIC1, hits give low values 1.02 | S. cerevisiae deletion strains, locus YLR058C, strain SHM2, hits give low values 1.01 | S. cerevisiae deletion strains, locus YLR102C, strain apc9, hits give low values 0.987 | S. cerevisiae deletion strains, locus YLR113W, strain HOG1, hits give low values 0.993 | S. cerevisiae deletion strains, locus YLR221C, strain rsa3, hits give low values 1 | S. cerevisiae deletion strains, locus YLR258W, strain gsy2, hits give low values 0.999 | S. cerevisiae deletion strains, locus YLR262C, strain YPT6 (second series), hits give low values 0.983 | S. cerevisiae deletion strains, locus YLR262C, strain YPT6, hits give low values 1.03 | S. cerevisiae deletion strains, locus YLR268W, strain sec22, hits give low values 0.979 | S. cerevisiae deletion strains, locus YLR320W, strain mms22, hits give low values 0.988 | S. cerevisiae deletion strains, locus YLR330W, strain CHS5, hits give low values 1 | S. cerevisiae deletion strains, locus YLR342W, strain FKS1 (second series), hits give low values 1.01 | S. cerevisiae deletion strains, locus YLR342W, strain FKS1, hits give low values 0.972 | S. cerevisiae deletion strains, locus YLR357W, strain rsc2, hits give low values 0.991 | S. cerevisiae deletion strains, locus YLR370C, strain arc18, hits give low values 1 | S. cerevisiae deletion strains, locus YLR371W, strain rom2, hits give low values 0.976 | S. cerevisiae deletion strains, locus YLR384C, strain iki3, hits give low values 1 | S. cerevisiae deletion strains, locus YLR418C, strain cdc73, hits give low values 0.98 | S. cerevisiae deletion strains, locus YML016C, strain PPZ1, hits give low values 1 | S. cerevisiae deletion strains, locus YML032C, strain rad52, hits give low values 0.993 | S. cerevisiae deletion strains, locus YML120C, strain ndi1, hits give low values 0.986 | S. cerevisiae deletion strains, locus YML124C, strain tub3, hits give low values 0.987 | S. cerevisiae deletion strains, locus YMR058W, strain fet3, hits give low values 1.02 | S. cerevisiae deletion strains, locus YMR078C, strain ctf18, hits give low values 0.996 | S. cerevisiae deletion strains, locus YMR125W, strain sto1, hits give low values 1 | S. cerevisiae deletion strains, locus YMR129W, hits give low values 0.981 | S. cerevisiae deletion strains, locus YMR205C, strain PFK2, hits give low values 1.01 | S. cerevisiae deletion strains, locus YMR223W, strain ubp8, hits give low values 0.99 | S. cerevisiae deletion strains, locus YMR231W, strain pep5, hits give low values 0.999 | S. cerevisiae deletion strains, locus YMR263W, strain SAP30, hits give low values 1.01 | S. cerevisiae deletion strains, locus YMR307W, strain GAS1, hits give low values 1.04 | S. cerevisiae deletion strains, locus YNL067W, strain RPL9B, hits give low values 0.999 | S. cerevisiae deletion strains, locus YNL071W, strain lat1, hits give low values 1 | S. cerevisiae deletion strains, locus YNL128W, strain TEP1, hits give low values 1.01 | S. cerevisiae deletion strains, locus YNL153C, strain GIM3, hits give low values 0.997 | S. cerevisiae deletion strains, locus YNL183C, strain NPR1, hits give low values 0.934 | S. cerevisiae deletion strains, locus YNL209W, strain ssb2, hits give low values 1 | S. cerevisiae deletion strains, locus YNL233W, strain BNI4, hits give low values 0.999 | S. cerevisiae deletion strains, locus YNL248C, strain rpa49, hits give low values 1 | S. cerevisiae deletion strains, locus YNL250W, strain rad50, hits give low values 0.983 | S. cerevisiae deletion strains, locus YNL271C, strain bni1, hits give low values 0.984 | S. cerevisiae deletion strains, locus YNL298W, strain CLA4, hits give low values 0.971 | S. cerevisiae deletion strains, locus YNL307C, strain MCK1, hits give low values 0.987 | S. cerevisiae deletion strains, locus YNL322C, strain KRE1 (second series), hits give low values 1 | S. cerevisiae deletion strains, locus YNL322C, strain KRE1, hits give low values 1.01 | S. cerevisiae deletion strains, locus YNR049C, strain mso1, hits give low values 0.999 | S. cerevisiae deletion strains, locus YNR052C, strain pop2, hits give low values 0.989 | S. cerevisiae deletion strains, locus YOL006C, strain TOP1, hits give low values 1.02 | S. cerevisiae deletion strains, locus YOL012C, strain htz1 0.706 | S. cerevisiae deletion strains, locus YOL147C, strain pex11, hits give low values 0.99 | S. cerevisiae deletion strains, locus YOR001W, strain rrp6, hits give low values 1.01 | S. cerevisiae deletion strains, locus YOR061W, strain CKA2, hits give low values 1 | S. cerevisiae deletion strains, locus YOR069W, strain VPS5, hits give low values 1.01 | S. cerevisiae deletion strains, locus YOR070C, strain gyp1, hits give low values 0.991 | S. cerevisiae deletion strains, locus YOR080W, strain dia2, hits give low values 0.997 | S. cerevisiae deletion strains, locus YOR083W, strain WHI5, hits give low values 0.991 | S. cerevisiae deletion strains, locus YOR106W, strain vam3, hits give low values 1.01 | S. cerevisiae deletion strains, locus YOR136W, strain idh2, hits give low values 0.983 | S. cerevisiae deletion strains, locus YOR144C, strain elg1, hits give low values 0.983 | S. cerevisiae deletion strains, locus YOR184W, strain ser1, hits give low values 0.994 | S. cerevisiae deletion strains, locus YOR231W, strain MKK1, hits give low values 0.987 | S. cerevisiae deletion strains, locus YOR265W, strain rbl2, hits give low values 1 | S. cerevisiae deletion strains, locus YOR270C, strain vph1, hits give low values 0.997 | S. cerevisiae deletion strains, locus YOR290C, strain snf2, hits give low values 1.01 | S. cerevisiae deletion strains, locus YOR316C, strain cot1, hits give low values 0.987 | S. cerevisiae deletion strains, locus YPL051W, strain arl3, hits give low values 0.999 | S. cerevisiae deletion strains, locus YPL055C, strain LGE1, hits give low values 1.03 | S. cerevisiae deletion strains, locus YPL078C, strain atp4, hits give low values 1 | S. cerevisiae deletion strains, locus YPL106C, strain sse1, hits give low values 0.991 | S. cerevisiae deletion strains, locus YPL240C, strain hsp82, hits give low values 0.996 | S. cerevisiae deletion strains, locus YPL241C, strain CIN2, hits give low values 1 | S. cerevisiae deletion strains, locus YPL256C, strain CLN2, hits give low values 0.976 | S. cerevisiae deletion strains, locus YPR119W, strain clb2, hits give low values 0.995 | S. cerevisiae deletion strains, locus YPR141C, strain kar3, hits give low values 0.984 | S. cerevisiae deletion strains, locus YPR163C, strain tif3, hits give low values 0.99 | S. cerevisiae deletion strains, locus YPR167C, strain met16, hits give low values 0.991 | S. cerevisiae deletion strains, strain wtn01, hits give low values 0.977 | S. cerevisiae strains, strain wild type, hits give low values 1.01
